Several values for one entry are separate records, joined by “and”; a condition that tells them apart may be missing. Equal entries are not always repeated. In all, about 5,500 compounds went through this assay and about 2,000 (36%) were called active. Not shown: some 18% with an inconclusive outcome. Rule as the data show it: active = normalized growth mostly below about 0.91 (no sharp cut-off); inconclusive = no clear call, values can overlap the other calls; inactive = mostly above about 0.92. Some of the results follow.
Assay: chemical genetic growth profiling, strain panel (AID 1159580);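 also: tested at 20 µM; growth read once vehicle control cultures reached saturation at 30 °C; 1 = growth at the plate median or of vehicle wells; lower values mean less growth of the strain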
Details: S. cerevisiae deletion strains, growth OD

Measured: normalized growth

CC(C)c1ccc2c(c1)CCC1C(C)(C(N)=O)CCCC21C (stereo unspecified)
active: locus YDL074C, strain BRE1, stronger effect = lower value 0.76 | locus YDL192W, strain arf1, stronger effect = lower value 0.831 | locus YDR137W, strain rgp1, stronger effect = lower value 0.679 | locus YDR392W, strain spt3, stronger effect = lower value 0.627 | locus YER155C, strain BEM2, stronger effect = lower value 0.89 | locus YER167W, strain BCK2, stronger effect = lower value 0.898 | locus YGL086W, strain mad1, stronger effect = lower value 0.894 | locus YGR229C, strain SMI1, stronger effect = lower value 0.654 | locus YHR079C, strain IRE1, stronger effect = lower value 0.848 | locus YHR142W, strain chs7, stronger effect = lower value 0.801 | locus YKL009W, strain mrt4, stronger effect = lower value 0.856 | locus YKR001C, strain vps1, stronger effect = lower value 0.78 | locus YLR039C, strain RIC1, stronger effect = lower value 0.569 | locus YLR113W, strain HOG1, stronger effect = lower value 0.78 | locus YLR262C, strain YPT6 (second series), stronger effect = lower value 0.734 | locus YLR262C, strain YPT6, stronger effect = lower value 0.498 | locus YLR330W, strain CHS5, stronger effect = lower value 0.909 | locus YLR342W, strain FKS1 (second series), stronger effect = lower value 0.645 | locus YLR371W, strain rom2, stronger effect = lower value 0.671 | locus YLR418C, strain cdc73, stronger effect = lower value 0.76 | locus YMR307W, strain GAS1, stronger effect = lower value 0.418 | locus YNL071W, strain lat1, stronger effect = lower value 0.916 | locus YNL233W, strain BNI4, stronger effect = lower value 0.792 | locus YNL298W, strain CLA4, stronger effect = lower value 0.887 | locus YNR052C, strain pop2, stronger effect = lower value 0.847 | locus YOR061W, strain CKA2, stronger effect = lower value 0.885 | locus YOR184W, strain ser1, stronger effect = lower value 0.703 | locus YPL051W, strain arl3, stronger effect = lower value 0.915
0.695 (active) and 0.911 (inactive): locus YJL095W, strain BCK1, stronger effect = lower value
0.815 (active) and 0.881 (inactive): locus YHR030C, strain SLT2, stronger effect = lower value
inactive: locus YAL013W, strain DEP1, stronger effect = lower value 0.923 | locus YAL021C, strain ccr4, stronger effect = lower value 1.01 | locus YAL026C, strain drs2, stronger effect = lower value 0.916 | locus YAL030W, strain snc1, stronger effect = lower value 0.966 | locus YBL061C, strain skt5, stronger effect = lower value 0.951 | locus YBR009C, strain hhf1, stronger effect = lower value 0.947 | locus YBR021W, strain FUR4, stronger effect = lower value 1.02 | locus YBR023C, strain chs3, stronger effect = lower value 0.916 | locus YBR171W, strain sec66, stronger effect = lower value 0.952 | locus YBR229C, strain ROT2, stronger effect = lower value 0.983 | locus YBR231C, strain swc5, stronger effect = lower value 0.993 | locus YBR279W, strain paf1, stronger effect = lower value 0.992 | locus YCL011C, strain gbp2, stronger effect = lower value 0.941 | locus YCL016C, strain dcc1, stronger effect = lower value 0.94 | locus YCL029C, strain bik1, stronger effect = lower value 0.969 | locus YCL061C, strain MRC1, stronger effect = lower value 0.953 | locus YCL069W, strain vba3, stronger effect = lower value 0.969 | locus YCR088W, strain abp1, stronger effect = lower value 0.958 | locus YDL005C, strain med2, stronger effect = lower value 0.954 | locus YDL035C, strain GPR1, stronger effect = lower value 0.88 | locus YDL040C, strain nat1, stronger effect = lower value 0.976 | locus YDL101C, strain DUN1, stronger effect = lower value 0.946 | locus YDL134C, strain PPH21, stronger effect = lower value 0.898 | locus YDL185W, strain tfp1, stronger effect = lower value 0.991 | locus YDR001C, strain nth1, stronger effect = lower value 0.948 | locus YDR069C, strain doa4, stronger effect = lower value 0.989 | locus YDR101C, strain arx1, stronger effect = lower value 0.937 | locus YDR159W, strain sac3, stronger effect = lower value 0.895 | locus YDR162C, strain NBP2, stronger effect = lower value 0.872 | locus YDR195W, strain ref2 0.922 | locus YDR297W, strain sur2, stronger effect = lower value 0.968 | locus YDR318W, strain mcm21, stronger effect = lower value 0.931 | locus YDR334W, strain swr1, stronger effect = lower value 0.965 | locus YDR335W, strain msn5, stronger effect = lower value 0.976 | locus YDR388W, stronger effect = lower value 0.972 | locus YDR502C, strain sam2, stronger effect = lower value 0.926 | locus YEL003W, strain gim4, stronger effect = lower value 0.971 | locus YEL037C, strain rad23, stronger effect = lower value 0.973 | locus YEL061C, strain CIN8 (second series), stronger effect = lower value 0.96 | locus YEL061C, strain CIN8, stronger effect = lower value 0.962 | locus YER015W, strain faa2, stronger effect = lower value 0.982 | locus YER016W, strain bim1, stronger effect = lower value 0.967 | locus YER110C, stronger effect = lower value 0.995 | locus YER111C, strain swi4, stronger effect = lower value 0.936 | locus YER155C, strain BEM2 (second series), stronger effect = lower value 0.955 | locus YFR010W, strain ubp6, stronger effect = lower value 0.957 | locus YGL078C, strain dbp3, stronger effect = lower value 0.964 | locus YGL167C, strain pmr1, stronger effect = lower value 0.945 | locus YGL173C, strain kem1, stronger effect = lower value 0.951 | locus YGL227W, strain vid30, stronger effect = lower value 0.965 | locus YGL240W, strain doc1, stronger effect = lower value 0.963 | locus YGL248W, strain PDE1, stronger effect = lower value 0.926 | locus YGL253W, strain hxk2, stronger effect = lower value 0.951 | locus YGR135W, strain pre9, stronger effect = lower value 0.932 | locus YGR252W, strain gcn5, stronger effect = lower value 0.857 | locus YHR013C, strain ard1, stronger effect = lower value 1.09 | locus YHR027C, strain rpn1, stronger effect = lower value 0.979 | locus YHR079C, strain IRE1 (second series), stronger effect = lower value 0.974 | locus YHR094C, strain hxt1, stronger effect = lower value 1 | locus YHR129C, strain ARP1, stronger effect = lower value 0.941 | locus YHR200W, strain rpn10, stronger effect = lower value 0.945 | locus YIL066C, strain RNR3, stronger effect = lower value 0.902 | locus YIL073C, strain SPO22, stronger effect = lower value 0.833 | locus YIL125W, strain kgd1, stronger effect = lower value 0.939 | locus YIR030C, strain dcg1, stronger effect = lower value 0.97 | locus YJL092W, strain hpr5, stronger effect = lower value 0.956 | locus YJL095W, strain BCK1 (second series), stronger effect = lower value 0.966 | locus YJL115W, strain asf1, stronger effect = lower value 0.976 | locus YJL129C, strain trk1, stronger effect = lower value 0.905 | locus YJL134W, strain LCB3, stronger effect = lower value 0.983 | locus YJL154C, strain vps35, stronger effect = lower value 0.961 | locus YJL164C, strain tpk1, stronger effect = lower value 0.941 | locus YJL166W, strain qcr8, stronger effect = lower value 0.965 | locus YJL168C, strain set2, stronger effect = lower value 0.993 | locus YJL187C, strain SWE1 (second series), stronger effect = lower value 0.924 | locus YJL187C, strain SWE1, stronger effect = lower value 0.968 | locus YJR043C, strain POL32, stronger effect = lower value 0.941 | locus YJR066W, strain TOR1, stronger effect = lower value 0.936 | locus YKL068W, stronger effect = lower value 0.965 | locus YKL085W, strain MDH1 (second series), stronger effect = lower value 0.944 | locus YKL085W, strain MDH1, stronger effect = lower value 0.944 | locus YKL160W, strain elf1, stronger effect = lower value 0.952 | locus YKL190W, strain CNB1, stronger effect = lower value 0.969 | locus YKR026C, strain gcn3, stronger effect = lower value 0.969 | locus YKR091W, strain srl3, stronger effect = lower value 0.963 | locus YLL001W, strain dnm1, stronger effect = lower value 0.926 | locus YLL026W, stronger effect = lower value 0.976 | locus YLL041C, strain sdh2, stronger effect = lower value 0.96 | locus YLR027C, strain aat2, stronger effect = lower value 0.979 | locus YLR058C, strain SHM2, stronger effect = lower value 0.949 | locus YLR102C, strain apc9, stronger effect = lower value 0.986 | locus YLR221C, strain rsa3, stronger effect = lower value 0.916 | locus YLR258W, strain gsy2, stronger effect = lower value 0.966 | locus YLR268W, strain sec22, stronger effect = lower value 0.917 | locus YLR320W, strain mms22, stronger effect = lower value 0.911 | locus YLR342W, strain FKS1, stronger effect = lower value 0.946 | locus YLR357W, strain rsc2, stronger effect = lower value 0.952 | locus YLR370C, strain arc18, stronger effect = lower value 0.952 | locus YLR384C, strain iki3, stronger effect = lower value 0.954 | locus YML016C, strain PPZ1, stronger effect = lower value 0.977 | locus YML032C, strain rad52, stronger effect = lower value 0.954 | locus YML120C, strain ndi1, stronger effect = lower value 0.939 | locus YML124C, strain tub3, stronger effect = lower value 0.972 | locus YMR058W, strain fet3, stronger effect = lower value 0.958 | locus YMR078C, strain ctf18, stronger effect = lower value 0.984 | locus YMR125W, strain sto1, stronger effect = lower value 0.954 | locus YMR129W, stronger effect = lower value 0.952 | locus YMR205C, strain PFK2, stronger effect = lower value 0.894 | locus YMR223W, strain ubp8, stronger effect = lower value 0.929 | locus YMR231W, strain pep5, stronger effect = lower value 0.98 | locus YMR263W, strain SAP30, stronger effect = lower value 0.943 | locus YNL067W, strain RPL9B, stronger effect = lower value 0.935 | locus YNL128W, strain TEP1, stronger effect = lower value 0.925 | locus YNL183C, strain NPR1, stronger effect = lower value 0.9 | locus YNL209W, strain ssb2, stronger effect = lower value 0.974 | locus YNL248C, strain rpa49, stronger effect = lower value 0.942 | locus YNL250W, strain rad50, stronger effect = lower value 0.97 | locus YNL271C, strain bni1, stronger effect = lower value 0.951 | locus YNL307C, strain MCK1, stronger effect = lower value 0.942 | locus YNL322C, strain KRE1 (second series), stronger effect = lower value 0.937 | locus YNR049C, strain mso1, stronger effect = lower value 0.969 | locus YOL012C, strain htz1 1.06 | locus YOL147C, strain pex11, stronger effect = lower value 0.965 | locus YOR001W, strain rrp6, stronger effect = lower value 0.973 | locus YOR069W, strain VPS5, stronger effect = lower value 0.966 | locus YOR070C, strain gyp1, stronger effect = lower value 0.955 | locus YOR080W, strain dia2, stronger effect = lower value 0.964 | locus YOR083W, strain WHI5, stronger effect = lower value 0.917 | locus YOR106W, strain vam3, stronger effect = lower value 0.955 | locus YOR136W, strain idh2, stronger effect = lower value 0.962 | locus YOR144C, strain elg1, stronger effect = lower value 0.956 | locus YOR231W, strain MKK1, stronger effect = lower value 0.891 | locus YOR265W, strain rbl2, stronger effect = lower value 0.965 | locus YOR270C, strain vph1, stronger effect = lower value 0.984 | locus YOR290C, strain snf2, stronger effect = lower value 0.902 | locus YOR316C, strain cot1, stronger effect = lower value 0.983 | locus YPL078C, strain atp4, stronger effect = lower value 0.946 | locus YPL106C, strain sse1, stronger effect = lower value 0.93 | locus YPL240C, strain hsp82, stronger effect = lower value 0.966 | locus YPL241C, strain CIN2, stronger effect = lower value 0.98 | locus YPL256C, strain CLN2, stronger effect = lower value 0.838 | locus YPR119W, strain clb2, stronger effect = lower value 0.942 | locus YPR141C, strain kar3, stronger effect = lower value 0.968 | locus YPR163C, strain tif3, stronger effect = lower value 0.966 | locus YPR167C, strain met16, stronger effect = lower value 0.985 | strain wtn01, stronger effect = lower value 0.922
